# Source: PubChem BioAssay (Tox21)
# Results filed as inconclusive are left out. Entries that show only a call come without a potency. A number with no mark means an inactive call. Calls of active or inactive are those of the source. Calls come from the whole dose curve.
# Target: Progesterone receptor (Homo sapiens) (UniProt P06401)
# Assay: qHTS assay to identify small molecule agonists of the progesterone receptor (PR) signaling pathway (AID 1346784); note: nearly all actives have a fitted effect of over 30% in size
# Conditions: PR-UAS-bla HEK293T, beta-lactamase FRET ratio, 16 h; series mostly up to 92.4 µM; activation: at the top concentration
# Description: U.S. Tox21 Program National Center for Advancing Translational Sciences [NCATS] NIH Chemical Genomics Center [NCGC] U.S. Environmental Protection Agency [EPA] National Institutes of Environmental Health Sciences [NIEHS] National Toxicology Program [NTP] U.S. Food and Drug Administration [FDA] […] Endocrine disrupting chemicals (EDCs) and their interactions with steroid hormone receptors like PR causes disruption of normal endocrine function. To identify the compounds that activate PR signaling, a PR-UAS-bla GripTite cell line i.e. PR-UAS-bla HEK 293T (Invitrogen, Carlsbad, CA, USA) containing a beta-lactamase reporter gene under the control of an Upstream Activator Sequence (UAS) was used to screen Tox21 10K compound library.
# Tox21 Assay Protocol Summary: PR-UAS-bla HEK 293T cells were dispensed at 3,000 cells/5 uL of assay medium containing 2% charcoal stripped FBS per well into black wall/clear-bottom 1536-well plates using a Multidrop Combi (ThermoFisher Scientific, Waltham, MA) dispenser. After the assay plates were incubated at a 37C and 5% CO2 for 6hr, 23 nL of compounds dissolved in DMSO, positive controls or DMSO only was transferred to the assay plate by a Pintool station (Kalypsys, San Diego, CA). The plates were incubated at 37C and 5% CO2 for 16hr. Then 1 uL of LiveBLAzer B/G FRET substrate was added using a BioRAPTR FRD (Flying Reagent Dispenser, Aurora Discovery, San Diego, CA). After the plates were incubated at room temperature for 2 hours, fluorescence intensity was measured by an Envision plate reader (PerkinElmer, Shelton, CT).
# Potency is the fitted concentration of half-maximal effect.
# Chain of Progesterone receptor (Homo sapiens) (P06401 whole entry, looked up): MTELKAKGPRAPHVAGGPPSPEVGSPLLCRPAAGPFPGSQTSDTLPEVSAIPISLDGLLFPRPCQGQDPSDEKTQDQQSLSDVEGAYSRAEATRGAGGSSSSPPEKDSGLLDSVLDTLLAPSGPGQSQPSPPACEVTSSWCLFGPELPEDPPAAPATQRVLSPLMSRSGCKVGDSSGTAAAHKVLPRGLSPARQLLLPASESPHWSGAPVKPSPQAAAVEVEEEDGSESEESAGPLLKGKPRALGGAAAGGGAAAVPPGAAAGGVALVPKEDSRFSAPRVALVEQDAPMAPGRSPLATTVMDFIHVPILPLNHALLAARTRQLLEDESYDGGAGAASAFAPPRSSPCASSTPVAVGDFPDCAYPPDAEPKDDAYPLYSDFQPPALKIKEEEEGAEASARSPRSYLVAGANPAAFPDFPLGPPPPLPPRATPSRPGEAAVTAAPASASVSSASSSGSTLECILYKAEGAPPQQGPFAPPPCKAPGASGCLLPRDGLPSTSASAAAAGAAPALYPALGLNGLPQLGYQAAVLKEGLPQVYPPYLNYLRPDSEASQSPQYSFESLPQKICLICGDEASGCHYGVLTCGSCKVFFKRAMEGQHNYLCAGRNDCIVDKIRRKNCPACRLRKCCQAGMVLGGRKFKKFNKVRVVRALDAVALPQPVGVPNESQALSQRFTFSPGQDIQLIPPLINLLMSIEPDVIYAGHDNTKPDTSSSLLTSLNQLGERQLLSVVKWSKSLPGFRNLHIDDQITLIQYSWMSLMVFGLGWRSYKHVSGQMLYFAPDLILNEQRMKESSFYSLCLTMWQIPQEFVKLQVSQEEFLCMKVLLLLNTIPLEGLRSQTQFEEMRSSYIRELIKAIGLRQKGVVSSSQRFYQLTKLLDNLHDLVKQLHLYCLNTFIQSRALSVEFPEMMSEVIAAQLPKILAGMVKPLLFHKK
Structure (SMILES),activation,Potency
C=C(C)C(=O)O[C@H]1C[C@@H]2CC[C@@]1(C)C2(C)C,-0.518%,–
CC1=CCC2CC1C2(C)C (stereo not given),–,inactive
C=C(C)C(=O)Nc1ccc(Cl)c(Cl)c1,–,inactive
CCCCC(CC)COC(=O)C(C#N)=C(c1ccccc1)c1ccccc1 (stereo not given),–,inactive
Cc1cccnc1,–,inactive
CCCCCCCCC/C=C/CC1CC(=O)OC1=O (stereo not given),–,inactive
CN(C)CCOCCN(C)C,–,inactive
COc1ccc(Nc2ccccc2)c(C)c1,–,inactive
CCCCCC(N)=O,–,inactive
CCCCCCCC(=O)OC,–,inactive
CCCCCCCCCCCCS,–,inactive
CCCC(C)=O,–,inactive
CSCCC=O,–,inactive
O=C(O)c1cc(O)c(O)c(O)c1,–,inactive
O=[N+]([O-])c1ccc(/C=C/c2ccc([N+](=O)[O-])cc2S(=O)(=O)O)c(S(=O)(=O)O)c1,–,inactive
CCCCCC1=CCCC1=O,-1.04%,–
CCCCC(CC)CO (stereo not given),–,inactive
Nc1ccccc1[N+](=O)[O-],–,inactive
C[Si](O[Si](C)(C)C)O[Si](C)(C)C,–,inactive
CC(C)c1ccc(S(=O)(=O)O)cc1,–,inactive

Structure (SMILES),activation,Potency
CCCCCC/C(C=O)=C\c1ccccc1,–,inactive
Fc1ccc(Br)cc1,–,inactive
CC(=O)OCC(=O)[C@@]12N=C(C)O[C@@H]1C[C@H]1[C@@H]3CCC4=CC(=O)C=C[C@]4(C)[C@H]3[C@@H](O)C[C@@]12C,–,686 nM (active)
CCCCCCCCCC,–,inactive
N[C@@H](Cc1cc(I)c(Oc2cc(I)c(O)c(I)c2)c(I)c1)C(=O)O,–,inactive
c1ccc(OCCOc2ccccc2)cc1,–,inactive
CCCCOC(=O)COc1ccc(Cl)cc1Cl,–,inactive
CN(C)CCC(c1ccccc1)c1ccccn1 (stereo not given),–,inactive
CCC(O)OC(O)CC (stereo not given),–,inactive
Oc1cccc2ccccc12,–,inactive
CCCCCCCCCCCCCCCO,–,inactive
O=C(OCCOCCOC(=O)c1ccccc1)c1ccccc1,–,inactive
CCCCCCOCCO,–,inactive
NNc1nncc2ccccc12,–,inactive
Nc1cc([N+](=O)[O-])ccc1O,–,inactive
O=C=NCCCCCCN=C=O,–,inactive
O=C(O)c1cc(=O)c2c(OCC(O)COc3cccc4oc(C(=O)O)cc(=O)c34)cccc2o1,–,inactive
CC1CCC(C(C)C)C(O)C1 (stereo not given),–,inactive
O=P(OC(CCl)CCl)(OC(CCl)CCl)OC(CCl)CCl,–,inactive
O=C(O)c1ccc(C(=O)O)cc1,–,inactive
